This is an account of results in PubChem BioAssay (NCATS).

SMILES strings stand for the structures. Results filed as inconclusive are left out. Entries that show only a call come without a potency. Active and inactive are the calls of the source. The call rests on the fitted dose curve; in most records, active means well fitted curve in the direction sought with a large enough effect; inconclusive means small, poorly fitted or top-dose-only effect, or another doubt; inactive means no such curve, though single readings can be large; an effect the other way counts as inactive or inconclusive.
Potency means the concentration at half of the fitted maximal effect.

A short description of the first assay: qHTS of pediatric cancer cell lines to identify multiple opportunities for drug repurposing: Primary screen for A673 cells (AID 1347092). Further: nearly all actives have a fitted effect of over 45% in size. The settings on record: A673 Ewing sarcoma viability, CellTiter-Glo ATP luminescence, 48 h; series mostly up to 46 µM. Summed up: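 A673 cells (500-1,000 cells/well in growth media) were pre-incubated 5 h at 37 degrees C, then exposed to compounds for 48 h. Viability was read as CellTiter-Glo luminescence; concentration-response curves came directly from the primary screen.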
A general note: In qHTS, concentration-response curves come from the screen itself.
As for `CCO/N=C(\CC)C1=C(O)CC(c2c(C)cc(C)cc2C)CC1=O` (stereo unspecified), the Potency result was “inactive”.

With `CC1(N2CCC(n3c([C@@H]4CCCNC4)nc4ccccc43)CC2)CCCCCCC1`, the Potency was 11800 nM (active). Take `O=S(=O)(c1ccc(Cl)cc1)c1ccc(Cl)cc1`: the Potency entry was “inactive”.

Another assay is described as follows: qHTS of pediatric cancer cell lines to identify multiple opportunities for drug repurposing: Primary screen for SK-N-MC cells (AID 1347093). To be noted: SK-N-MC viability, CellTiter-Glo luminescence, 48 h; series mostly up to 46 µM. Summed up: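 Metabolically active cells were quantified by ATP-dependent luminescence (CellTiter-Glo, 15 min at room temperature) following 48 h treatment. Cells had been plated at 500-1,000 per well and settled for 5 h beforehand.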
Regarding `Cc1c(N)nc([C@H](CC(N)=O)NC[C@@H](N)C(N)=O)nc1C(=O)N[C@H](C(=O)N[C@@H](C)[C@H](O)[C@@H](C)C(=O)N[C@@H](C(=O)NCCc1nc(-c2nc(C(=O)NCCC[S+](C)C)cs2)cs1)[C@@H](C)O)C(O[C@H]1O[C@H](CO)[C@H](O)[C@@H](O)[C@@H]1O[C@H]1O[C@H](CO)[C@@H](O)[C@H](OC(N)=O)[C@H]1O)c1cnc[nH]1` (stereo partly specified), the Potency was 833 nM (active). Take `O=C(NCC1CCOCC1)c1cnc(Nc2ccc(Cl)cc2Cl)nc1C(F)(F)F`: the Potency was 3320 nM (active). On the same count and under the same terms, the same measure for `C[C@@H]1CC[C@H]2[C@@H](C)C(=O)O[C@@H]3O[C@@]4(C)CC[C@H]1[C@]32OO4`: 11800 nM (active); for `CC1(C)CC/C(=C/c2ccc(Cl)cc2)C1(O)Cn1cncn1` (stereo unspecified): “inactive”; for `CCCCOC(=O)c1ccccc1C(=O)OCc1ccccc1`: “inactive”. The same measure, in the same setting: the same measure for `Oc1ccc2c3c1O[C@H]1c4[nH]c5c(c4C[C@@]4(O)[C@@H](C2)N(CC2CC2)CC[C@]314)C[C@@]1(O)[C@H]2Cc3ccc(O)c4c3[C@@]1(CCN2CC1CC1)[C@H]5O4`: “inactive”. On to `CO/C=C(/C(=O)OC)c1ccccc1Oc1cc(Oc2ccccc2C#N)ncn1`, for which the Potency is 17200 nM (active). In the case of `CC[C@H]1C=CC=CC[C@@H](C)[C@H](O)[C@@](C)(O)C(=O)[C@@H](C)[C@H](O)[C@@H](C)C(=O)[C@@H](C)[C@H](O)[C@@H](C)C=CC(=O)O[C@@H]2[C@@H](C)[C@H](CC1)O[C@]1(CC[C@H](C)[C@H](C[C@@H](C)O)O1)[C@H]2C`, the Potency is 3.3 nM (active).

For the molecule `ClC1=C(Cl)[C@]2(Cl)[C@@H]3[C@@H]4C[C@@H]([C@H]5O[C@@H]45)[C@@H]3[C@@]1(Cl)C2(Cl)Cl`, the Potency was 19300 nM (active). For the molecule `CCC(=O)O[C@@H]1C=C2CCC3C(CCC4(C)C3CC[C@@H]4OC(=O)CC)C2CC1` (stereo partly specified), the Potency entry is “inactive”. `CCCCCC[C@H]1C(=O)O[C@H](C)[C@H](NC(=O)c2cccc(NC=O)c2O)C(=O)O[C@@H](C)[C@@H]1OC(=O)CC(C)C`: the Potency was 46.9 nM (active). Consider `CCOP(=O)(OCC)C(C)NC(=O)N(CCCl)N=O` (stereo unspecified), for which the Potency result was “inactive”. The same measure, in the same setting: the same measure for `CC(C)(O)C(=O)Nc1ccc([N+](=O)[O-])c(C(F)(F)F)c1`: 935 nM (active); for `Cc1cc(O)ccc1Cl`: “inactive”; for `CCN(CC)C(=O)c1ccc(C2=CC3(CCNCC3)Oc3cccc(O)c32)cc1`: “inactive”. On to `CC(N[C@H]1C[C@H]1c1ccccc1)c1ccc2c(c1)OCCO2` (stereo partly specified), for which the Potency result is “inactive”.

As to `CC=C(C)C(=O)N[C@@H](c1ccccc1)[C@@H](O)C(=O)O[C@H]1C[C@@]2(O)[C@@H](OC(=O)c3ccccc3)[C@@H]3[C@]4(OC(C)=O)CO[C@@H]4C[C@H](O)[C@@]3(C)C(=O)[C@H](OC(C)=O)C(=C1C)C2(C)C`, the Potency was 1 nM (active). Consider `S=C(SSC(=S)N1CCCCC1)N1CCCCC1`, for which the Potency was 37.6 nM (active).

The next assay in a line: qHTS of pediatric cancer cell lines to identify multiple opportunities for drug repurposing: Primary screen for BT-37 cells (AID 1347094). To be noted: BT-37 viability, CellTiter-Glo luminescence, 48 h; series mostly up to 57.3 µM. Summed up: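 500-1,000 cells/well; 5 h pre-incubation 37 °C/5% CO2; compound pinned; 48 h; CellTiter-Glo, 15 min RT; luminescence. MIPE 11-pt from 0.78 nM, NPC 8-pt from 0.59 nM final. Bortezomib 2.3 µM final as positive control.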
`CCCN1CCO[C@@H]2c3cc(O)ccc3OC[C@@H]21`: the Potency is 21700 nM (active). For the molecule `Cc1c(N)nc([C@H](CC(N)=O)NC[C@@H](N)C(N)=O)nc1C(=O)N[C@H](C(=O)N[C@@H](C)[C@H](O)[C@@H](C)C(=O)N[C@@H](C(=O)NCCc1nc(-c2nc(C(=O)NCCC[S+](C)C)cs2)cs1)[C@@H](C)O)C(O[C@H]1O[C@H](CO)[C@H](O)[C@@H](O)[C@@H]1O[C@H]1O[C@H](CO)[C@@H](O)[C@H](OC(N)=O)[C@H]1O)c1cnc[nH]1` (stereo partly specified), the Potency was 1370 nM (active).

On to `CC(C)[C@H]1C(=O)N[C@H](CO)Cc2c[nH]c3cccc(c23)N1C`, for which the Potency result is “inactive”. Still for that read-out and setting: for `C#C[C@]1(O)C=C[C@@H]2[C@@H]3CCC4=CC(=O)CC[C@@H]4[C@H]3CC[C@@]21CC` the value was “inactive”. Consider `CC1(C)CC/C(=C/c2ccc(Cl)cc2)C1(O)Cn1cncn1` (stereo unspecified), for which the Potency result was “inactive”.

As to `CCCCOC(=O)c1ccccc1C(=O)OCc1ccccc1`, the Potency entry is “inactive”. With `Oc1ccc2c3c1O[C@H]1c4[nH]c5c(c4C[C@@]4(O)[C@@H](C2)N(CC2CC2)CC[C@]314)C[C@@]1(O)[C@H]2Cc3ccc(O)c4c3[C@@]1(CCN2CC1CC1)[C@H]5O4`, the Potency result was “inactive”. `CC[C@H]1C=CC=CC[C@@H](C)[C@H](O)[C@@](C)(O)C(=O)[C@@H](C)[C@H](O)[C@@H](C)C(=O)[C@@H](C)[C@H](O)[C@@H](C)C=CC(=O)O[C@@H]2[C@@H](C)[C@H](CC1)O[C@]1(CC[C@H](C)[C@H](C[C@@H](C)O)O1)[C@H]2C`: the Potency is 2.2 nM (active). On the same count and under the same terms, the same measure for `CCC(=O)O[C@@H]1C=C2CCC3C(CCC4(C)C3CC[C@@H]4OC(=O)CC)C2CC1` (stereo partly specified): “inactive”; for `CCOP(=O)(OCC)C(C)NC(=O)N(CCCl)N=O` (stereo unspecified): “inactive”. For `Cc1cc(O)ccc1Cl`, the Potency result is “inactive”. On the same count and under the same terms, the same measure for `O=C1C(I)=CC(=C(c2cc(I)c(O)c(I)c2)c2ccccc2C(=O)O)C=C1I`: “inactive”; for `CC(=O)Nc1ccc(OC[C@](C)(O)C(=O)Nc2ccc([N+](=O)[O-])c(C(F)(F)F)c2)cc1`: “inactive”; for `CC(N[C@H]1C[C@H]1c1ccccc1)c1ccc2c(c1)OCCO2` (stereo partly specified): “inactive”. On the same count and under the same terms, the same measure for `S=C(SSC(=S)N1CCCCC1)N1CCCCC1`: 309 nM (active).
